Data published in PubChem BioAssay.
Activity calls are given as the source filed them. Unless noted, how the calls were made is not given here.

Key:
[1] = tested on: Wnt5a (protein binding on small-molecule microarray); assay: Wnt5a binders on small-molecule microarray, primary screen, biophysical, 635/667 nm fluorescence (AID 1142); details: 635 nm fluorescence, higher = more signal;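 further: fluorescence read at 667 nm with signal to noise per printed feature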
[2] = cell viability in Huh7 cells, primary screen, cytotoxicity control for HCV replication inhibitor project, CellTiter-Glo luminescence, basal, 48 h (AID 1143); details: Huh7 HCV replicon, higher = more signal, called active from +8 up or from −8 down;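 further: Huh7 hepatoma cells carrying a hepatitis C replication reporter with no stimulus; test concentration not given here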
[3] = P. aeruginosa biofilm formation inhibitors, primary screen, PAO1 strain, BacTiter-Glo luminescence, LB-PBS (AID 1144); details: 12 h, higher = more signal
[4] = CREB reporter modulators without forskolin, primary screen, cell-based, PC12, CRE-LacZ reporter, unstimulated (AID 1145); details: no forskolin, luminescence, 4.5 h, higher = more signal, called active from +8 up or from −8 down
[5] = CREB reporter modulators under forskolin, primary screen, cell-based, PC12, CRE-LacZ reporter, forskolin-stimulated (AID 1146); details: luminescence, 4.5 h, higher = more signal, called active from +8 up or from −8 down;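 further: PC12 cells with 6xCRE LacZ reporter stimulated by forskolin 10 µM; beta-galactosidase reporter signal reflecting CREB driven transcription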
[6] = biological target: Streptavidin (Streptomyces avidinii) (UniProt P22629); assay: streptavidin binders on small-molecule microarray, primary screen, artefact control for SMM compound annotation, biophysical, 635/667 nm fluorescence (AID 1147); details: streptavidin binding, higher = more signal;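 further: signal reflects streptavidin binding to arrayed compounds as a control protein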
Streptavidin (Streptomyces avidinii), sequence (P22629 whole entry, looked up): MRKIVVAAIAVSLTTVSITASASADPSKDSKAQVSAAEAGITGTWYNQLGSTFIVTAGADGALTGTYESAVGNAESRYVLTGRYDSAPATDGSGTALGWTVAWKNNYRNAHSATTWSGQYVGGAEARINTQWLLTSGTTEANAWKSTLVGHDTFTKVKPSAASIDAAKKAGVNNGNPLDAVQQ

[7] = small-molecule binders of probe aInhba, primary screen, biochemical, small-molecule microarray, 635/667 nm fluorescence (AID 1148); details: higher = more signal;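 further: score merges 667nm spot fluorescence with signal-to-noise for antibody binding to printed compounds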
Torsin-1A (Homo sapiens) [8] = biological target: Torsin-1A (Homo sapiens) (UniProt O14656); assay: torsin A binders from cell lysate, primary screen, small-molecule microarray, wild-type, 635/667 nm (AID 1149); details: COS7 hTOR1A-WT lysate, 635 nm fluorescence, higher = more signal
Torsin-1A (Homo sapiens), sequence (O14656 whole entry, looked up): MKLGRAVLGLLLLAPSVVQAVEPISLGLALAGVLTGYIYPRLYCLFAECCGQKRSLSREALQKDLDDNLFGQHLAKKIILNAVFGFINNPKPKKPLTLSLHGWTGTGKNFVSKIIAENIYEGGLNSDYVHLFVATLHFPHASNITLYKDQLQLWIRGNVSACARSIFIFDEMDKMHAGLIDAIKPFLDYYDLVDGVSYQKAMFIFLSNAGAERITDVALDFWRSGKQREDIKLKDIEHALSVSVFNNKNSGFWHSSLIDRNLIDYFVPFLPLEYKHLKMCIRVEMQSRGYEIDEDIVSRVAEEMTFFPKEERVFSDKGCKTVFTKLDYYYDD

Torsin-1A (Homo sapiens) [9] = biological target: Torsin-1A (Homo sapiens) (UniProt O14656); assay: small-molecule binders of mutant TOR1A in lysate, primary screen, cell lysate, small-molecule microarray, COS7 lysate, 635/667 nm fluorescence (AID 1150); details: COS7 hTOR1A mutant lysate, 635 nm fluorescence, higher = more signal;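 further: score pools 667 nm emission and signal to noise measuring lysate protein binding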
[10] = tested on: Sonic hedgehog protein (Shh); assay: small-molecule binders of Shh protein, primary screen, biochemical, small-molecule microarray, 635/667 nm fluorescence (AID 1151); details: small-molecule microarray binding, 635 nm fluorescence; higher = more signal;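 further: Shh protein binding to compounds spotted on small-molecule microarray slides; score combines spot fluorescence intensity with signal-to-noise across triplicate slides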
[11] = E. coli DRC41 culture turbidity changes, primary screen, E. coli filamentation inducer project, strain DRC41, OD650, 48 h (AID 1152);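 further: E. coli MC1000 strain DRC41 lacking acrAB efflux pump and sulA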; details: E. coli DRC41 (acrAB sulA), higher = more signal, called active from +8 up or from −8 down
[12] = small-molecule binders of probe aLefty1, primary screen, biochemical, small-molecule microarray, 635/667 nm fluorescence (AID 1153); details: higher = more signal;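 further: score merges spot fluorescence with signal-to-noise ratio from the scanned slide images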
[13] = PSAC antagonists in infected red cells, primary screen, cell-based, P. falciparum Indochina, OD700, 1 h (AID 1154); details: P. falciparum Indochina infected RBC osmotic lysis, higher = more signal, called active from +8 up or from −8 down
[14] = PSAC antagonists in infected red cells, primary screen, cell-based, P. falciparum Indochina, OD700, 2 h (AID 1155);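 further: lysis reports solute entry through the parasite surface anion channel PSAC; channel blockers reduce lysis of infected cells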; details: P. falciparum Indochina infected erythrocytes, osmotic lysis OD700; higher = more signal, called active from +8 up or from −8 down
[15] = osmotic lysis modulators in infected erythrocytes, primary screen, PSAC antagonist project, cell-based, P. falciparum Indochina, OD700, 3 h (AID 1156); details: higher = more signal, called active from +8 up or from −8 down
[16] = PSAC antagonists in infected red cells, primary screen, cell-based, P. falciparum Indochina, OD700, 18 h (AID 1157); details: P. falciparum Indochina infected erythrocytes, osmotic lysis OD700, 18 h; higher = more signal, called active from +8 up or from −8 down
[17] = modulators of S6 phosphorylation in cells, primary screen, cell-based, A549, cytoblot, luminescence, serum-stimulated (AID 1158); details: A549 phospho-S6 cytoblot, 5 h, higher = more signal;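 further: serum-stimulated A549 lung adenocarcinoma cells; signal is phosphorylated S6 detected by cytoblot immunostaining with HRP secondary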
[18] = biological target: NADPH oxidase 2 (Homo sapiens) (UniProt P04839); assay: NOX2-dependent H2O2 signal modulators, primary screen, NOX inhibitor project, cell-based, HEK293-NOX2, PMA-stimulated, Amplex Red fluorescence (AID 1159); details: 45 min, higher = more signal, called active from +8 up or from −8 down; further: test concentration not given here
NADPH oxidase 2 (Homo sapiens), sequence (P04839 whole entry, looked up): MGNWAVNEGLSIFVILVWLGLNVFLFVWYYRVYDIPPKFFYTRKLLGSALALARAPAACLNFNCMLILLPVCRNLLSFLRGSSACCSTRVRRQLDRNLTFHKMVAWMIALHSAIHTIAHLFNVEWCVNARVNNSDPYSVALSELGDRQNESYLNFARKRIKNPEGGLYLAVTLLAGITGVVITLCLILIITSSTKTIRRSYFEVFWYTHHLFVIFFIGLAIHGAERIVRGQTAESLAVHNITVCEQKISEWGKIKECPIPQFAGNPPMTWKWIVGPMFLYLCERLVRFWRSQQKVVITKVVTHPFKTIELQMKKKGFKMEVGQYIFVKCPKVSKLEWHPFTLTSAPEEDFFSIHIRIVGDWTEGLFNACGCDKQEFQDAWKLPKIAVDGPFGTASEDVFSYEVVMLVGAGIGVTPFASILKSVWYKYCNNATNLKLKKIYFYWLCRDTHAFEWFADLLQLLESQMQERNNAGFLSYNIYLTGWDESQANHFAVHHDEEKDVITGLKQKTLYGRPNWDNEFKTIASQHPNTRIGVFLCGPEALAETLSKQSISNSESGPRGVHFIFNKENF

[19] = biological target: NADPH oxidase 4 (Homo sapiens) (UniProt Q9NPH5); assay: NOX4-dependent H2O2 signal modulators, primary screen, NOX inhibitor project, cell-based, HEK293-NOX4, tetracycline-induced, Amplex Red fluorescence (AID 1160); details: 45 min, higher = more signal, called active from +8 up or from −8 down
NADPH oxidase 4 (Homo sapiens), sequence (Q9NPH5 whole entry, looked up): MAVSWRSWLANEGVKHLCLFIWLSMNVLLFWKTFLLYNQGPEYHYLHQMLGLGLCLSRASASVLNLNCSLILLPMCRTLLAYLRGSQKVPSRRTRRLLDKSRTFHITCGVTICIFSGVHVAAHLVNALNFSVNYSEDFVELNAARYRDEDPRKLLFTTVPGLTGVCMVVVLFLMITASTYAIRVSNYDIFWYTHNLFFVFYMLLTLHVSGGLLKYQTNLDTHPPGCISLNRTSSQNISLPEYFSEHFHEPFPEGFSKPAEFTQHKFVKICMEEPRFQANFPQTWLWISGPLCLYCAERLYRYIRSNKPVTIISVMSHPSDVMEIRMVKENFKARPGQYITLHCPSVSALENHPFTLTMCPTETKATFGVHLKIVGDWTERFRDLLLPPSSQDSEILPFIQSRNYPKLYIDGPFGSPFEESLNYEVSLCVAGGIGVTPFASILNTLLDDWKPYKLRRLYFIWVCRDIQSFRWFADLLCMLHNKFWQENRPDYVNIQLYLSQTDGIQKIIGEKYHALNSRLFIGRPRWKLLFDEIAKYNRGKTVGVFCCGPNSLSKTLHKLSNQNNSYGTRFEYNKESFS

[20] = biological target: NADPH oxidase 5 (Homo sapiens) (UniProt Q96PH1); assay: NOX5-dependent H2O2 signal modulators, primary screen, NOX inhibitor project, cell-based, HEK293-NOX5, Amplex Red fluorescence (AID 1161); details: HEK293-NOX5, ionomycin, 45 min, higher = more signal
NADPH oxidase 5 (Homo sapiens), sequence (Q96PH1 whole entry, looked up): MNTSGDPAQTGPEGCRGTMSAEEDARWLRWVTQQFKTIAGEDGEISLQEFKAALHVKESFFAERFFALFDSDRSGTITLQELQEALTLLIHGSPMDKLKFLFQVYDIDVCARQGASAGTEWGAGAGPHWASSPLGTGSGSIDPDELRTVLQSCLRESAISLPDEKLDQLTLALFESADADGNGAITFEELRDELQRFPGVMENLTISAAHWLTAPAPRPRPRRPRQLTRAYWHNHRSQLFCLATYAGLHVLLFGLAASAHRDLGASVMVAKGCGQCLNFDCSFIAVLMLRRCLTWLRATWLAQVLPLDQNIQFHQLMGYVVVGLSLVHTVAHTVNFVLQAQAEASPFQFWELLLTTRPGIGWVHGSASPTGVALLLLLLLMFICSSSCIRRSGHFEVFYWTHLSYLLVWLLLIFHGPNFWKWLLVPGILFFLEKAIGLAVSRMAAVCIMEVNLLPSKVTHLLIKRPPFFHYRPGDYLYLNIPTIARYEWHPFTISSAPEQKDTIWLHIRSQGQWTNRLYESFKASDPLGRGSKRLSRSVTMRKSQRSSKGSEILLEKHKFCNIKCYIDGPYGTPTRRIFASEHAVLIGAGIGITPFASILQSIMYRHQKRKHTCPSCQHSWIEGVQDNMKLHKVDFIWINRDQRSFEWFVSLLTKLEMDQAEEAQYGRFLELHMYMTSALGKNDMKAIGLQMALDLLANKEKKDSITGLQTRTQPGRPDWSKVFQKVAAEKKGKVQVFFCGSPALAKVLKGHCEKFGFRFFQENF

| Structure (SMILES) | composite z-score [1] | z-score [2] | z-score [3] | z-score [4] | z-score [5] | composite z-score [6] | composite z-score [7] | composite z-score (Torsin-1A (Homo sapiens) [8]) | composite z-score (Torsin-1A (Homo sapiens) [9]) | composite z-score [10] | z-score [11] | composite z-score [12] | z-score [13] | z-score [14] | z-score [15] | z-score [16] | z-score [17] | z-score [18] | z-score [19] | z-score [20] |
| --- | --- | --- | --- | --- | --- | --- | --- | --- | --- | --- | --- | --- | --- | --- | --- | --- | --- | --- | --- | --- |
| O=C1C2=CC[C@H]3C(=O)N(c4ccc(F)cc4F)C(=O)[C@H]3[C@H]2[C@H](O)[C@@H]2O[C@H]12 | 0.28 | 0.612 (inactive) | -0.845 (inactive) | -0.202 (inactive) | 0.305 (inactive) | 0.447 | -0.0221 | 0.528 | 0.308 | 0.389 | -0.138 (inactive) | 0.558 | -0.487 (inactive) | -0.122 (inactive) | -0.708 (inactive) | -0.0627 (inactive) | 0.311 | 0.0832 (inactive) | 0.0553 (inactive) | -0.191 |
| CCOC(=O)CCN1C(=O)[C@H]2[C@@H]3C(=CC[C@H]2C1=O)C(=O)[C@H]1O[C@H]1[C@H]3O | -0.544 | -5.94 (inactive) | 0.737 (inactive) | 0.79 (inactive) | 28.7 (active) | -0.7 | -0.253 | -0.47 | 0.914 | -0.87 | 0.244 (inactive) | -0.284 | 3.05 (inactive) | 0.673 (inactive) | 0.587 (inactive) | 0.254 (inactive) | 0.642 | 0.955 (inactive) | 0.35 (inactive) | 0.38 |
| CC(=O)OC[C@H]1O[C@H](CC=NOC(C)CN2CCCCc3nc(C)c(C)cc32)C=C[C@@H]1OC(C)=O (stereo not given in full) | 0.696 | -0.402 (inactive) | 0.725 (inactive) | -0.157 (inactive) | 0.278 (inactive) | 1.87 | -0.137 | 3.43 | 2.9 | 1.48 | 0.0072 (inactive) | 0.589 | 0.595 (inactive) | 0.324 (inactive) | 0.417 (inactive) | 0.246 (inactive) | -0.626 | -1.69 (inactive) | -0.695 (inactive) | -1.24 |
| CC(C)CON=C1C[C@@H](O)[C@@H](O)[C@@H]2[C@@H]3C(=O)N([C@@H](C)c4ccccc4)C(=O)[C@@H]3CC[C@@H]12 | -0.0932 | -0.192 (inactive) | 0.374 (inactive) | 0.149 (inactive) | -0.776 (inactive) | 0.0337 | -0.0791 | -0.0344 | 0.118 | -0.104 | -0.196 (inactive) | -0.0155 | 0.694 (inactive) | 0.63 (inactive) | 0.181 (inactive) | 0.281 (inactive) | -0.691 | -1.96 (inactive) | 0.799 (inactive) | -0.519 |
| COC(=O)[C@@H]1CC[C@H](C)[C@@H](c2ccc(Br)cc2)N1C[C@@H](O)CN=[N+]=[N-] | 0.538 | -3.06 (inactive) | -1.91 (inactive) | 0.105 (inactive) | -0.571 (inactive) | 0.398 | -0.224 | 0.54 | -0.117 | 0.581 | -1.67 (inactive) | -0.147 | 1.87 (inactive) | -0.514 (inactive) | 0.27 (inactive) | -0.956 (inactive) | 1.84 | 0.0777 (inactive) | -1.37 (inactive) | 0.126 |
| CC(C)C(=O)N[C@H]1CCCN1C(=O)C=Cc1ccccc1 | 0.121 | 0.623 (inactive) | 0.186 (inactive) | -0.255 (inactive) | -0.135 (inactive) | 0.111 | 0.0173 | 0.445 | 0.231 | 0.769 | -1.05 (inactive) | 0.271 | 1.35 (inactive) | 0.627 (inactive) | 0.632 (inactive) | 0.346 (inactive) | -0.53 | 0.679 (inactive) | 0.913 (inactive) | -0.732 |
| CCN1C(C)=C(C(=O)OC)[C@@H](c2ccccc2)N2C(=O)[C@](O)(C(=O)OC)CC(C(C)=O)=C12 | 0.24 | 0.0021 (inactive) | -0.63 (inactive) | -0.324 (inactive) | -0.482 (inactive) | -0.466 | -0.0986 | 0.837 | 0.153 | 0.742 | -0.0844 (inactive) | -0.22 | 0.725 (inactive) | 0.893 (inactive) | 0.62 (inactive) | 0.195 (inactive) | 0.825 | 0.188 (inactive) | 0.724 (inactive) | 0.697 |
| COC(OC)[C@@H](C)[C@H](OC)[C@@H](C)[C@H](OC)c1ccccc1 | 0.3 | -0.609 (inactive) | -1.32 (inactive) | 1.46 (inactive) | 0.0401 (inactive) | -0.211 | -0.321 | 0.237 | -0.252 | 0.155 | 0.215 (inactive) | -0.235 | -0.271 (inactive) | -0.947 (inactive) | -0.75 (inactive) | -1.06 (inactive) | 1.67 | 0.491 (inactive) | 0.153 (inactive) | 0.577 |
| C=CC[C@@H]1C=CC(ON=C(C)C)[C@@H](CO)O1 (stereo not given in full) | -0.174 | 0.28 (inactive) | 0.0414 (inactive) | -1.13 (inactive) | -0.92 (inactive) | 0.543 | 0.0357 | 0.193 | -0.611 | -0.117 | -1.85 (inactive) | -0.147 | 0.42 (inactive) | 0.81 (inactive) | -0.316 (inactive) | 0.195 (inactive) | -0.0323 | -0.202 (inactive) | -0.173 (inactive) | 0.264 |
